CF NFkB block = inhibitors of PAF-induced NF-kB signaling, primary screen, cell-based, GFP fluorescence, uHTS | KKLEB NF-kB-GFP reporter, GFP fluorescence overnight | inhibition, % at 5 µM | actives 0.86% (n = 360,000);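 active = at least 50% inhibition at 5 µM, scaled per plate between neutral and stimulator controls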;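 note: PAF is a Pseudomonas aeruginosa culture filtrate used as stimulus; plate controls were PAF-stimulated DMSO wells for no effect and unstimulated DMSO wells for full effect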
Peg3 promoter = Peg3 promoter-driven luciferase inhibitors, primary screen, cell-based, HeLa, luciferase luminescence. HeLa PEG-Prom luciferase reporter, overnight. inhibition, % at 20 µM. actives 1.7% (n = 360,000);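 active = inhibition of at least 50% at 20 µM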
TWEAK-Fn14 inh = inhibitors of TWEAK-Fn14 signaling, primary screen, luciferase reporter cells, uHTS; AID 1159606, 2016; inhibition, % at 10 µM; actives 2% (n = 360,000); TWEAK-stimulated Fn14 reporter cells, luciferase luminescence, 8 h; in the data active = inhibition above about 50%
KKLEB tox = cytotoxicity in KKLEB CF airway cells, primary screen, cytotoxicity control for CF NF-kB inhibitor project, cell-based, uHTS, fluorescence assay plates; KKLEB CF airway cells viability, ATPlite luminescence, overnight; hits give low values; cells stimulated with P. aeruginosa culture filtrate; activity change (cytotoxicity), % at 5 µM; actives 0.36% (n = 360,000);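 active = corrected activity change at or below -50% at 5 µM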
TROY NFkB inh = inhibitors of TROY-driven NF-kB signaling, primary screen, Q293 LMP1-TROYcd cells, NF-kB luciferase, uHTS; Q293 LMP1-TROYcd NF-kB luciferase reporter, 4 h; inhibition, % at 10 µM; actives 0.98% (n = 360,000);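 active = compounds whose plate-normalised and pattern-corrected inhibition of the luciferase reporter signal at the single screening dose is 50% or more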
HIF-2a inh = HIF-2a reporter inhibitors, primary screen, luminescence, 786-0 RCC cells; 786-0 RCC cells HIF-2a reporter, luciferase luminescence, overnight; inhibition, % at 18.8 µM; actives 0.72% (n = 360,000);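 active = inhibition of the luminescence signal of 40% or more relative to plate controls, in a single-dose primary screen at 18.75 µM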
* = called active by the depositor; · = no result given. Shown are actives, neighbours in structure and some others; about 4% of the full set was active somewhere.

SMILES | CF NFkB block | Peg3 promoter | TWEAK-Fn14 inh | KKLEB tox | TROY NFkB inh | HIF-2a inh
CCN(CC)CCN(C(=O)c1ccc(S(=O)(=O)N(C)C2CCCCC2)cc1)c1nc2ccc(OC)cc2s1 | 12.9 | -11.6 | -45.1 | -6.1 | 9.0 | -10.6
O=C(NC(NC(=S)Nc1c(Cl)cc(Cl)cc1Cl)C(Cl)(Cl)Cl)OCc1ccccc1 (stereo not given) | 44.1 | 37.1 | 38.1 | -39.2 | 37.5 | 18.6
O=C1OC(Cc2ccccn2)C(O)=C1C1=NCCCN1 (stereo not given) | 3.9 | -117.2 | 2.4 | 6.6 | -30.8 | -68.5
COc1ccccc1NC(=O)c1ccc(NC(=O)c2cc3c(s2)CCC3)cc1 | 1.1 | 13.3 | 58.7* | 1.4 | 30.7 | -8.3
CCOC(=O)Cc1ccc(Nc2nc(NCc3ccccc3)nc3ccsc23)cc1 | 17.4 | 31.3 | 93.1* | -7.6 | 57.3* | 17.1
CCc1ccc(C(=O)COC(=O)CNC(=O)C2CCCCC2)cc1 | 14.5 | -67.2 | 66.0* | -6.2 | 76.3* | -42.0
N#CC(C#N)=C(Nc1ccc(F)cc1)SCc1cccc(Br)c1 | 51.3* | 20.6 | 39.8 | -41.8 | 33.6 | -32.9
CCOC1=C2CN(S(=O)(=O)c3ccc(C)cc3)[C@H](c3cccc4ccccc34)C[C@H]2C(C#N)(C#N)C(C#N)(C#N)C1 | 39.1 | 51.7* | 15.6 | -13.2 | 0.6 | 14.9
COc1ccccc1N(C)S(=O)(=O)c1ccc(C(=O)OCC(=O)c2c[nH]c3ccccc23)cc1 | -9.1 | 35.3 | 51.0* | 15.0 | 37.3 | 19.1
O=[N+]([O-])C1=C(Nc2cccc3ccccc23)CS(=O)(=O)C1 | 0.6 | -1.6 | 8.8 | 0.9 | 2.7 | 0.0
CCCN(CCC)c1nc(-c2ccccn2)nc2ccccc12 | 4.3 | 51.5* | 25.4 | -22.4 | 19.6 | 17.1
COc1ccc(/C=C2/SC(=S)N(CCCC(=O)Nc3ccc(O)cc3)C2=O)cc1OC | 9.2 | 25.7 | 25.5 | -12.7 | 17.0 | 42.2*
Cc1cnc(C(=O)OCC(=O)Nc2ccc(C)c(S(=O)(=O)N3CCCCCC3)c2)cn1 | -21.2 | 0.2 | 3.1 | 5.4 | 11.4 | 15.2
O=C(Nc1ccccc1Br)C1CC(=O)N(c2ccc3c(c2)OCCO3)C1 (stereo not given) | 7.1 | 3.1 | 5.4 | 12.1 | 12.2 | -10.3
COc1ccccc1/C=N/NC(=O)c1sc(C)nc1C | -16.4 | 3.9 | 19.8 | 5.4 | 1.0 | 2.8
CCC(C)NCC(=O)Nc1ccc(-c2nc3cc(NC(=O)CNC(C)CC)ccc3o2)cc1 (stereo not given) | -12.0 | 108.4* | -140.4 | 4.4 | -29.0 | -9.0
Nc1n[nH]c(-c2ccccc2[N+](=O)[O-])n1 | -5.5 | -1.0 | 23.9 | 5.9 | -16.6 | 9.3
O=C(Nc1ccc(Cl)c(Cl)c1)N(Cc1cccnc1)Cc1ccco1 | -2.4 | 14.0 | -10.9 | -13.7 | -3.8 | -35.9
O=C(CCl)NC1CCCc2ccccc21 (stereo not given) | -17.2 | 17.1 | 50.0* | 5.0 | 0.1 | 15.5
O=c1c2ccccc2nc(-c2ccoc2)n1CCc1ccccc1 | -21.6 | -12.8 | 4.6 | 1.2 | -50.1 | -105.0
Cn1c(=NC(=O)C2CCCCC2)sc2cc([N+](=O)[O-])ccc21 | -11.9 | -149.4 | -42.4 | 13.2 | -40.0 | -186.1
CC1(C)CC(=O)C=C(Nc2ccc3c(c2)OCCO3)C1 | -7.8 | -32.7 | 69.9* | 4.6 | 49.7 | 26.8
O=C(Nc1ccc2c(c1)OCCO2)C1CCN(S(=O)(=O)c2ccc(Br)s2)CC1 | -3.0 | -29.8 | 51.3* | 4.3 | 18.7 | -39.7
O=C(Nc1ccc2c(c1)OCCO2)c1cc2ccccc2o1 | -27.4 | -157.5 | 31.3 | -27.5 | 1.9 | -76.5
COc1ccc(S(=O)(=O)Cc2ccc(C(=O)NCc3ccccc3)o2)cc1 | -11.4 | -4.2 | 5.6 | 5.9 | 5.5 | 1.8
SMILES | CF NFkB block | Peg3 promoter | TWEAK-Fn14 inh | KKLEB tox | TROY NFkB inh | HIF-2a inh
CCN1C(=O)/C(=C/c2nc3ccccc3c(=O)n2-c2ccccc2)c2ccccc21 | -5.4 | 35.1 | 58.4* | 3.3 | 27.1 | 22.9
CC1CCc2nc(NC(=O)Cc3cccs3)sc2C1 (stereo not given) | 16.6 | -351.6 | -22.8 | -8.3 | -46.0 | -290.1
COc1ccc(N2C(=O)C(Cl)=C(Nc3ccc(OC)cc3OC)C2=O)cc1 | 4.2 | -16.1 | -2.0 | -14.1 | -52.7 | -26.3
Cc1noc(C)c1CSc1nc2ccccc2nc1NS(=O)(=O)c1ccc(Cl)cc1 | 35.0 | 50.0 | 18.1 | -10.8 | 57.4* | -13.2
O=C(CN1C(=O)C(=O)c2ccccc21)NC1CCCCC1 | 2.7 | 14.8 | -0.1 | -14.4 | 3.3 | 10.0
O=C(Nc1ccccc1)c1cc(C2CCCN(C(=O)C3CC3)C2)on1 (stereo not given) | -1.1 | 23.3 | 92.9* | -0.4 | 76.3* | 25.3
O=C(O)c1ccc(CSc2nc3ccc(N4C(=O)C5C6C=CC(C6)C5C4=O)cc3s2)cc1 (stereo not given) | -2.4 | 5.6 | 51.1* | 1.7 | 34.4 | 31.1
O=C(C(Br)=Cc1ccccc1)c1ccccc1 | 94.2* | 107.9* | 92.9* | -42.8 | -2.1 | 85.5*
CC(C)Nc1nc(NCc2ccccc2)c2sccc2n1 | -41.2 | 3.7 | 3.2 | -16.9 | 57.1* | -52.9
COc1ccc(C2=Nn3c(nnc3-c3ccccc3F)SC2)cc1OCC1CC1 | 38.1 | 52.7* | 12.8 | -44.4 | 51.4* | 6.0
CCC(C)(C)NC(=O)C(c1ccc(F)cc1)N(Cc1cccc(OC)c1)C(=O)c1cnccn1 (stereo not given) | 1.4 | 58.2* | -21.1 | 18.4 | -10.4 | -4.7
COc1ccc(Cn2cc3c(-c4ccc(F)cc4)nnc-3c3cc(OC)c(OC)cc32)cc1 | -70.1 | 100.7* | -202.6 | -43.1 | -33.2 | -13.2
Cc1ccc(NC(=O)C(C)N2C(=O)c3ccccc3C2=O)cc1S(=O)(=O)N1CCOCC1 (stereo not given) | 16.8 | -11.3 | 17.4 | 2.9 | 63.6* | 9.7
CC(C)(C)c1ccc(C(=O)Nc2nnc(Cc3c[nH]c4ccccc34)s2)cc1 | -3.6 | 14.9 | 40.2 | -1.6 | 11.2 | -2.3
CC1(C)N=C(N)N=C(N)N1c1ccc(OCC(=O)Nc2ccccc2)c(Cl)c1 | -45.3 | 9.6 | 19.0 | 5.3 | 9.6 | 30.9
O=C1OC=NC1=Cc1ccccc1 | -7.4 | -5.7 | 15.6 | -5.3 | -0.7 | -14.4
FC(F)(F)C1=NNC(c2ccc3ccccc3c2)=NN1 | -12.1 | -17.3 | -14.2 | -10.0 | -17.6 | -21.2

Screening data from PubChem.
